Compounds with a hit are over-represented: about 6.5% of the library has one in this group of screens.
VACV mCherry inh – qHTS for Stage-Specific Inhibitors of Vaccinia Orthopoxvirus: mCherry Reporter Primary qHTS; 0.63% of 310,000 active; Potency, µM (series often up to 36.5 µM), hits mostly inhibitors; AID 720579, 2013; Vaccinia virus mCherry reporter infection, fluorescence; calls by dose curve; tested in A549 cells; note: nearly all actives have a fitted effect of over 35% in size
Vaccinia Venus – qHTS for Stage-Specific Inhibitors of Vaccinia Orthopoxvirus: Venus Reporter Primary qHTS; 0.46% of 330,000 active; Vaccinia virus Venus reporter expression, fluorescence; Potency, µM (highest dose often 36.5 µM), hits mostly inhibitors; AID 720580, 2013; calls by dose curve; tested in A549 cells; note: nearly all actives have a fitted effect of over 30% in size
HCMV inh – qHTS Assay for inhibitors of the human cytomegalovirus (HCMV) | HFF cells, HCMV-luciferase reporter, 72 h; stronger effect = lower value | activity change, negative = inhibition, % at 57.5 µM | 4.5% of 410,000 active; in the data active = activity change below about -60%; inconclusive = no clear call, values can overlap the other calls; inactive = above about -39%
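Inhibition of viral replication was scored as loss of reporter luminescence in HFFs infected with HCMV-luciferase (MOI 1 PFU/cell) for 72 h; compounds tested at 2 doses, normalized to buffer and Salinomycin controls.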
MARV entry inh – qHTS for inhibitors of binding or entry into cells for Marburg Virus; Marburg virus pseudotyped entry inhibition, cell reporter; Potency, µM (highest dose often 37.8 µM), most hits filed as inhibitors; 1.8% of 300,000 active; AID 540276, 2011; calls by dose curve; tested in HEK293 cells
Lassa entry inh – qHTS for Inhibitors of binding or entry into cells for Lassa Virus; Lassa virus pseudotype entry inhibition, cell reporter; Potency, µM (series often up to 37.9 µM), hits mostly inhibitors; 1.2% of 300,000 active; AID 540256, 2011; calls by dose curve; tested in HEK293 cells; note: nearly all actives have a fitted effect of over 50% in size
FMDV inh – High Throughput Screening for Foot and Mouth Disease Virus Antivirals. FMDV antiviral cell-based qHTS. Potency, µM (series often up to 57.9 µM), hits mostly inhibitors. 1.2% of 410,000 active. AID 1159524, 2015; calls by dose curve; tested in HEK293T cells; note: read-out not given here; nearly all actives have a fitted effect of over 45% in size
A number is an active result; i = inactive; ? = inconclusive; nt = no result shown; ! = not confirmed by another sample; [ ] = dose if it differs, or a comment.

SMILES	VACV mCherry inh	Vaccinia Venus	HCMV inh	MARV entry inh	Lassa entry inh	FMDV inh
Cc1ccc(C)n1C1C(=O)N(C)c2ccc(F)cc21 (stereo not given)	nt	nt	i	nt	nt	nt
O=C(COc1ccc(F)cc1Cl)Nc1nc(-c2ccccn2)cs1	nt	nt	-82	nt	nt	nt
Cc1nc(N)sc1C(=O)N/N=C/c1c[nH]c2ccccc12	i	i	i	2.9µM	i	nt
Clc1cccc(OCCOCCN2CCNCC2)c1Cl	?	i	i	13µM	i	i
COc1ccc(-c2cc(C(=O)Nc3c(C)nn(Cc4ccc(Cl)cc4)c3C)no2)cc1	nt	nt	?	23.1µM	i	?
CN(C)CCNC(=O)/C(=C/c1ccc(-c2ccc(Cl)cc2)o1)NC(=O)c1ccccc1	i	?	i	12µM	?	?
COc1ccccc1-c1nnc(NC(=O)CCS(=O)(=O)c2ccc(F)cc2)o1	?	4.47µM	i	nt	nt	i
COc1ccc(-n2cc(C(=O)NCCc3cc(OC)ccc3OC)c3ccccc3c2=O)cc1	i	i	i	nt	i	i
CNC(=O)Nc1ccc(C(=O)N/N=C\C23CC[C@@H](O)CC2(O)CC[C@@H]2[C@@H]3CCC3(C)C(C4=CC(=O)OC4)CCC23O)cc1 (stereo not given in full)	12.6µM	?	i	nt	nt	i
Nc1ccc(C2(c3ccc(N)cc3)c3ccccc3C(=O)c3ccccc32)cc1	i	i	i	?	?	i
CC(=O)c1ccc(OCC(O)CN2CCN(S(=O)(=O)c3c(C)c(C)cc(C)c3C)CC2)cc1 (stereo not given)	i	i	-72	?	?	i
Cc1ccc2ccc3ccc(C)nc3c2n1	i	i	-94.1	nt	nt	i
CCN1[C@H](C(=O)NCCOC)[C@@H](CO)[C@@H]2Cn3c(ccc(-c4ccc(C(=O)N(C)C)cc4)c3=O)[C@@H]21	nt	nt	i	nt	nt	nt
CC1CN(CC(=O)N2CCN(Cc3nccn3C)CC2)Cc2cc(Cl)ccc2O1 (stereo not given)	i	i	nt	nt	nt	i
COc1cc(/C=C2\C=Cc3ccccc32)ccc1N(C)C	i	i	nt	nt	nt	nt
C=CCn1c(O)c(C(C)=Nc2ccc3c(c2)CCC3)c(=O)[nH]c1=O	i	i	i	i	i	i
NCCn1oc(=O)[nH]c1=O	i	i	nt	nt	nt	i
CCOc1ccccc1OCC(=O)Nc1nnc(COC)s1	nt	nt	-102	i	i	i
CC(NC(=S)NC1CCC(C(C)(C)C)CC1)c1ccccc1 (stereo not given)	nt	nt	-82	nt	nt	i
O=C(N[C@H](Cc1ccccc1)C(O)c1nc2ccccc2[nH]1)c1cccc2ccccc12 (stereo not given in full)	nt	nt	i	nt	nt	nt
COc1c(O)ccc(C2NC(=O)NC(C)=C2C(=O)Nc2ccccc2C)c1[N+](=O)[O-] (stereo not given)	i	i	-63	i	i	i
O=C1C(c2[nH]c3ccc(S(=O)(=O)O)cc3c2O)=Nc2ccc(S(=O)(=O)O)cc21	i	i	nt	nt	nt	nt
COC(=O)c1cc(=O)n(Cc2ccco2)c(=Nc2ccc(F)cc2)s1	?	?	nt	nt	nt	28.2µM
COc1cc2ccc(=O)oc2cc1O	i	i	i	nt	nt	?
Cc1ccc(S(=O)(=O)c2nc(S(=O)(=O)c3ccccc3)sc2NCCCOC(C)C)cc1	i	i	i	4µM	i	i
SMILES	VACV mCherry inh	Vaccinia Venus	HCMV inh	MARV entry inh	Lassa entry inh	FMDV inh
Cc1cc(S(=O)(=O)Nc2nc(CN3CCOCC3)nc3sc4c(c23)CCC4)cc(C)c1C	i	i	i	i	i	i
Cc1cccc(CSc2ncc(Cl)c(C(=O)Nc3nnc(C)s3)n2)c1	i	i	i	i	i	i
COc1ccc(CNC(=O)CCc2c(C)nc3cc(-c4ccc(OC)cc4OC)nn3c2C)cc1	i	i	i	i	i	i
CC(C)(C)C(=O)Nc1ccc(NC(=O)c2ccco2)nc1	i	i	-95.9	?	?	6.31µM
CCOc1cc(-c2ccc3c(c2)OCO3)cc(=[O+]CC)c2c(C)oc(C)c12	i	i	nt	nt	nt	nt
COc1cc(/C=N/NC(=O)c2cc(-c3ccccc3)sc2N)cc(OC)c1OC	i	i	i	?	16µM	i
Cc1ccccc1NC(=O)OCc1cccnc1Sc1ccc(Cl)cc1	nt	?	i	i	?	?
COc1ccccc1NC(=S)N=Nc1c(O)[nH]c2ccc(Br)cc12	nt	nt	-66.5	nt	nt	i

Screens (PubChem)
